Values joined by “and” are separate entries in the source; they are usually repeats but may differ in a detail not shown here. Identical values can stand only once. The panel holds about 79,000 compounds, 15% with a hit somewhere; the sample as a whole holds those more often. A structure can be active in one record and inactive in another. Active and inactive are the calls of the source. No stated cut-off is given here; in the data, active means growth inhibition above about 70%; inactive means the rest.
Tests used:
[1] = NCI Yeast Anticancer Drug Screen. Data for the rad50 strain (AID 155);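 further: 0% = growth of vehicle-only cultures of the same strain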; conditions: S. cerevisiae rad50 strain growth inhibition, stronger effect = higher value
How it was run: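 A DNA repair-deficient yeast mutant serves as the test organism; compound-induced growth inhibition is calculated against vehicle-treated cells.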

[2] = NCI Yeast Anticancer Drug Screen. Data for the mec2-1 strain (AID 157); conditions: S. cerevisiae mec2-1 strain, stronger effect = higher value
How it was run: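 Mutant yeast (mec2-1) grown with compound; growth inhibition relative to vehicle control reported.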

[3] = NCI Yeast Anticancer Drug Screen. Data for the sgs1 mgt1 strain (AID 161);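 further: 0% = growth of cultures given vehicle only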; conditions: S. cerevisiae sgs1 mgt1 strain, stronger effect = higher value
How it was run: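 This yeast growth screen uses a strain with defined DNA-repair lesions; compound-treated growth is compared with vehicle-treated growth.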

[4] = NCI Yeast Anticancer Drug Screen. Data for the cln2 rad14 strain (AID 165);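 further: 0% = growth equal to vehicle treated cultures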; conditions: S. cerevisiae cln2 rad14 strain, stronger effect = higher value
How it was run: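 Readout is yeast growth inhibition versus vehicle-treated controls, using a strain with cln2 and rad14 alterations exposed to compound.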

[5] = NCI Yeast Anticancer Drug Screen. Data for the bub3 strain (AID 167); conditions: S. cerevisiae bub3 mutant strain, stronger effect = higher value
How it was run: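 Inhibition values come from growth of compound-treated mutant yeast normalised to vehicle-treated controls.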

[6] = NCI Yeast Anticancer Drug Screen. Data for the mlh1 rad18 strain (AID 175); conditions: S. cerevisiae mlh1 rad18 strain growth inhibition, stronger effect = higher value
How it was run: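 Genetically defined yeast (DNA repair-deficient) exposed to compounds; growth inhibition determined relative to vehicle.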

[7] = at 5.0 µM (retest, dose inferred, filed as 0.5)
[8] = at 50.0 µM (retest, dose inferred, filed as 5.0)

Row | SMILES | growth inhibition [1, 7] | growth inhibition [1, 8] | growth inhibition ([1]; at 50.0 µM) | growth inhibition [2, 7] | growth inhibition [2, 8] | growth inhibition ([2]; at 50.0 µM) | growth inhibition [3, 7] | growth inhibition [3, 8] | growth inhibition ([3]; at 50.0 µM) | growth inhibition [4, 7] | growth inhibition [4, 8] | growth inhibition ([4]; at 50.0 µM) | growth inhibition [5, 7] | growth inhibition [5, 8] | growth inhibition ([5]; at 50.0 µM) | growth inhibition [6, 7] | growth inhibition [6, 8] | growth inhibition ([6]; at 50.0 µM)
1 | CC1=NC(=Cc2ccc([N+](=O)[O-])cc2)C(=O)N1n1c(-c2ccccc2)nc2ccccc2c1=O | 3% (inactive) | 1% (inactive) | 48.9% (inactive) | -13% (inactive) | 0% (inactive) | 63.8% (inactive) | 5% (inactive) | 7% (inactive) | 45.3% (inactive) | 13% (inactive) | 11% (inactive) | 77% (active) | -15% (inactive) | -2% (inactive) | 68% (inactive) | 11% (inactive) | 1% (inactive) | 62.8% (inactive)
2 | c1ccc([P+](CCCCCCCC[P+](c2ccccc2)(c2ccccc2)c2ccccc2)(c2ccccc2)c2ccccc2)cc1 | 40% (inactive) | 98% (active) | 88.5% (active) | 39% (inactive) | 99% (active) | 92% (active) | 46% (inactive) | 98% (active) | 90.9% (active) | 30% (inactive) | 95% (active) | 87.7% (active) | 46% (inactive) | 98% (active) | 91.1% (active) | 73% (active) | 97% (active) | 89.8% (active)
3 | O=c1cc[nH]c2ccccc12 | 34% (inactive) | 81% (active) | 13.5% (inactive) and 0% (inactive) | 24% (inactive) | 63% (inactive) | 1.25% (inactive) and -3.85% (inactive) | 16% (inactive) | 64% (inactive) | -6.85% (inactive) and 7.5% (inactive) | 6% (inactive) | 48% (inactive) | 7.35% (inactive) and -24.1% (inactive) | 71% (active) | 98% (active) | -1.2% (inactive) and -1.85% (inactive) | 50% (inactive) | 88% (active) | 0.7% (inactive) and 0.35% (inactive)
4 | CCOC(CN=c1nc(N(C)C)ss1)OCC | 1% (inactive) | -20% (inactive) | 2.75% (inactive) | -9% (inactive) | -12% (inactive) | -8% (inactive) | 11% (inactive) | -19% (inactive) | -3.95% (inactive) | -22% (inactive) | -24% (inactive) | 7.85% (inactive) | -1% (inactive) | -9% (inactive) | 43.4% (inactive) | -5% (inactive) | -7% (inactive) | -15.3% (inactive)
5 | CCCCCC[C@H](C/C=C\CCCCCCCC(=O)OC)OC(C)=O | -6% (inactive) | 27% (inactive) | -0.2% (inactive) and -4.1% (inactive) | -4% (inactive) | 69% (inactive) | 2.25% (inactive) and -0.75% (inactive) | -6% (inactive) | 42% (inactive) | 29.2% (inactive) and -40.8% (inactive) | -1% (inactive) | -4% (inactive) | 73.5% (active) and 54.6% (inactive) | -6% (inactive) | 92% (active) | 3.65% (inactive) and -26.2% (inactive) | -3% (inactive) | 21% (inactive) | 9.45% (inactive) and -22.9% (inactive)
6 | Nc1c2ccccc2nc2ccccc12 | 51% (inactive) and 41% (inactive) | 92% (active) and 90% (active) | 94.5% (active) and 92.5% (active) | 18% (inactive) and 19% (inactive) | 66% (inactive) and 70% (active) | 60.8% (inactive) and 60.3% (inactive) | 20% (inactive) and 18% (inactive) | 73% (active) and 68% (inactive) | 75.8% (active) and 74% (active) | 25% (inactive) | 51% (inactive) and 65% (inactive) | 54.5% (inactive) and 79% (active) | 5% (inactive) and -1% (inactive) | 79% (active) and 73% (active) | 63.6% (inactive) and 75.5% (active) | 21% (inactive) and 25% (inactive) | 86% (active) | 90.6% (active) and 88.5% (active)
7 | O=C(c1ccco1)N(C(=S)N1CCN(c2ccccn2)CC1)C1CCCCC1 | 5% (inactive) | 46% (inactive) | 73.3% (active) | -7% (inactive) | 49% (inactive) | 86.7% (active) | 0% (inactive) | 76% (active) | 84.3% (active) | 30% (inactive) | 60% (inactive) | 71.8% (active) | 0% (inactive) | 40% (inactive) | 79% (active) | -14% (inactive) | 80% (active) | 79.3% (active)
8 | CCOCc1ccccc1C(O)(c1ccc(OC)cc1)c1ccc(OC)cc1 | 5% (inactive) and 1% (inactive) | 2% (inactive) and 1% (inactive) | 48.3% (inactive) and 78.8% (active) | 2% (inactive) and 6% (inactive) | 9% (inactive) and 11% (inactive) | 33.4% (inactive) and 72.5% (active) | 6% (inactive) and -2% (inactive) | 10% (inactive) and 21% (inactive) | 60.5% (inactive) and 77.2% (active) | 3% (inactive) and 5% (inactive) | 3% (inactive) and 7% (inactive) | 67% (inactive) and 94.2% (active) | 3% (inactive) and 14% (inactive) | 33% (inactive) and 61% (inactive) | 76.5% (active) and 95.8% (active) | 3% (inactive) and 5% (inactive) | -26% (inactive) and 41% (inactive) | 74% (active) and 82.8% (active)
9 | O=[N+]([O-])c1ccc(N/N=C/CC(O)(C(F)(F)F)C(F)(F)F)c([N+](=O)[O-])c1 | 0% (inactive) | 98% (active) | 88.6% (active) | -1% (inactive) | 98% (active) | 91.5% (active) | -1% (inactive) | 97% (active) | 91.8% (active) | 25% (inactive) | 98% (active) | 88% (active) | 13% (inactive) | 98% (active) | 86.4% (active) | 3% (inactive) | 98% (active) | 89.9% (active)
10 | CCc1[nH]c(=O)nc(N)c1-c1ccc(N2CCCCC2)c([N+](=O)[O-])c1 | -11% (inactive) | -25% (inactive) | 89.8% (active) | -23% (inactive) | 1% (inactive) | 86.8% (active) | 0% (inactive) | -6% (inactive) | 90.8% (active) | -31% (inactive) | -25% (inactive) | 70.8% (active) | -25% (inactive) | -32% (inactive) | 71.4% (active) | -22% (inactive) | -12% (inactive) | 90.8% (active)
11 | CC1CC=CCC1C(=O)O (centres undefined) | 8% (inactive) | -1% (inactive) | 36% (inactive) and 9.75% (inactive) | 2% (inactive) | -2% (inactive) | -17.2% (inactive) and 28.9% (inactive) | 2% (inactive) | -3% (inactive) | -10.5% (inactive) and -4.9% (inactive) | 13% (inactive) | 3% (inactive) | -8.4% (inactive) and -41.3% (inactive) | 6% (inactive) | 2% (inactive) | 33.3% (inactive) and -3.9% (inactive) | 4% (inactive) | -5% (inactive) | 9.65% (inactive) and 10.2% (inactive)
12 | Nc1cc(Cl)c(S(=O)(=O)O)cc1Cl | 67% (inactive) | 98% (active) | -16.2% (inactive) and 35.6% (inactive) | 18% (inactive) | 98% (active) | -1.25% (inactive) and -2.55% (inactive) | 9% (inactive) | 96% (active) | -1.55% (inactive) and -2.6% (inactive) | -7% (inactive) | 96% (active) | -14% (inactive) and 39.3% (inactive) | 12% (inactive) | 98% (active) | -6.55% (inactive) and 1.75% (inactive) | 28% (inactive) | 98% (active) | 5.2% (inactive) and 30.6% (inactive)
13 | Nc1ccc2c(ccc3ccc4ccccc4c32)c1 | -6% (inactive) | 93% (active) | 96.7% (active) | -8% (inactive) | 98% (active) | 96.8% (active) | -8% (inactive) | 98% (active) | 97.8% (active) | -7% (inactive) | 96% (active) | 95.5% (active) | -6% (inactive) | 97% (active) | 96.7% (active) | 17% (inactive) | 97% (active) | 95.6% (active)

From PubChem BioAssay (NCI)
